{"source": "PubChem BioAssay AID624255", "about": "(Broad Institute, 2012)", "note": "Hit rate of the full screen: of about 77,000 compounds, about 4,600 (6%) were called active. About 1% were inconclusive and are not listed. This is one part of a sample in which actives are shown more often than they occur. Unmarked numbers belong to inactive results.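 Rule for the calls: active = mean inhibition above about 93%, with at least 55% of replicates each passing it (limit read from the data, passing the limit was not always enough); inconclusive = only one of those two conditions holds; inactive = neither condition holds.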", "data": [{"test": "T. cruzi intracellular proliferation inhibitors, primary screen, cell-based, beta-gal Tulahuen parasites, NIH3T3 host, luminescence (AID 624255)", "settings": "T. cruzi beta-gal in NIH3T3, GalScreen luminescence, 90 h; at 8.34 µM; hits give high values", "values": [{"smiles": "O=C(C[C@@H]1C[C@@H]2c3cc(NC(=O)Nc4ccc(C(F)(F)F)cc4)ccc3O[C@@H]2[C@@H](CO)O1)NCCc1ccccc1", "inhibition": "93.5%"}, {"smiles": "C[C@@H]1CN([C@@H](C)CO)C(=O)c2cc(NS(C)(=O)=O)ccc2O[C@@H](C)CCCCO[C@@H]1CN(C)S(=O)(=O)c1cn(C)cn1", "inhibition": "-54%"}, {"smiles": "CO[C@H]1CC[C@@H]2CCOc3c(C#N)cccc3C(=O)N(C)C[C@H](C)C(=O)N(C)C[C@H]1O2", "inhibition": "30.6%"}, {"smiles": "COc1ccc(NC(=O)N[C@@H]2CC[C@H](CC(=O)NC3CCC3)O[C@H]2CO)cc1", "inhibition": "16%"}, {"smiles": "O=C(c1cccc(F)c1)N1CC[C@@H]2[C@@H](CO)Nc3ccc(C#Cc4cccc(F)c4)cc3[C@@H]21", "inhibition": "110% (active)"}, {"smiles": "COCC#Cc1ccc([C@@H]2[C@H](CO)N3CCCCN(C(=O)CN(C)C)C[C@@H]23)cc1", "inhibition": "107% (active)"}, {"smiles": "O=C(c1cccnc1)N1C[C@H]2[C@@H](c3ccccc31)[C@H](CO)N2C(=O)C1CCCCC1", "inhibition": "19.5%"}, {"smiles": "Cc1cccc(S(=O)(=O)N2C[C@@H](O)COC[C@H]3O[C@H](CC(=O)Nc4ccc(-c5ccccc5)cc4)CC[C@@H]32)c1", "inhibition": "94.5%"}, {"smiles": "COCC(=O)Nc1ccc2c(c1)C(=O)N(C)[C@H]1CC[C@H](CC(=O)Nc3ccccc3)O[C@H]1CO2", "inhibition": "43.2%"}, {"smiles": "CCCNC(=O)[C@H]1[C@H](CO)[C@H]2Cn3c(ccc(-c4cccc(F)c4)c3=O)[C@@H]1N2C(=O)CC", "inhibition": "1.74%"}, {"smiles": "CC(=O)NC[C@H]1[C@H](c2ccc(C3=CCCCC3)cc2)[C@@H](CO)N1C(=O)NC(C)C", "inhibition": "21.7%"}, {"smiles": "C[C@H]1CCCCO[C@H](CN(C)S(=O)(=O)c2ccc(Cl)cc2)[C@@H](C)CN([C@@H](C)CO)C(=O)c2cc(NC(=O)Nc3ccc4c(c3)OCO4)ccc2O1", "inhibition": "105% (active)"}, {"smiles": "CO[C@@H]1CC[C@@H]2CCOc3c(C#N)cccc3C(=O)N(C)C[C@@H](OC)[C@@H](C)C(=O)N(C)C[C@H]1O2", "inhibition": "11.7%"}, {"smiles": "O=C(C[C@@H]1C[C@@H]2c3cc(NC(=O)CC4CC4)ccc3O[C@@H]2[C@@H](CO)O1)NCCN1CCCCC1", "inhibition": "-43.9%"}, {"smiles": "COc1ccc(NC(=O)Nc2ccc3c(c2)C(=O)N([C@@H](C)CO)C[C@H](C)[C@@H](CN(C)Cc2ccc4c(c2)OCO4)O3)cc1", "inhibition": "31.2%"}, {"smiles": "C[C@@H](NC(=O)C[C@@H]1CC[C@@H](NC(=O)C2CCOCC2)[C@@H](CO)O1)c1ccccc1", "inhibition": "9.21%"}, {"smiles": "C[C@H](CO)N1C[C@H](C)[C@H](CN(C)S(=O)(=O)c2ccc(F)cc2)OCCCC[C@H](C)Oc2ccc(NS(=O)(=O)c3ccc(Cl)cc3)cc2C1=O", "inhibition": "97.6% (active)"}, {"smiles": "COc1cccc(S(=O)(=O)N2C[C@@H](O)COC[C@H]3O[C@H](CC(=O)N4CCCCC4)CC[C@@H]32)c1", "inhibition": "25.3%"}, {"smiles": "Cc1ccc(S(=O)(=O)Nc2ccc3c(c2)C(=O)N(C)[C@H]2CC[C@H](CC(=O)O)O[C@H]2CO3)cc1", "inhibition": "22.9%"}]}]}
